Here are results for 33 compounds from PubChem BioAssay (EPA / NIEHS).

In general, AC50 refers to the midpoint of the concentration-response curve, whichever way the signal moves.

Molecules are shown by their SMILES. Inconclusive results are not listed. Active and inactive are the calls of the source. Rule for the calls: active = hit-call score of the fitted dose curve at least 0.9, where 1 is the maximum; inconclusive = response in the unintended direction; inactive = score below 0.9.

This assay is described as follows: Tanguay_ZF_120hpf_SNOU_legacy: (Legacy) Oregon State University Tanguay Lab 120 Hour Post-fertilization zebrafish Assay for Snout Malformation (AID 2283637). An outline of the steps: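 Snout malformation read as a yes/no call on brightfield images of 120 hpf larvae (Tropical 5D strain). Static exposure began at 6 hpf on dechorionated embryos in 0.64% DMSO, with gain of signal analysed versus DMSO controls.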
For the compound `CCCCN1C(=O)[C@@H]([C@H](O)C2CCCCC2)NC(=O)C12CCN(Cc1ccc(Oc3ccc(C(=O)O)cc3)cc1)CC2`, the compound was classed as inactive.

For the compound `c1ccc(C(O[C@@H]2CCCN(CCc3ccc4c(c3)OCO4)C2)c2ccccc2)cc1`, the half-maximal activity concentration (AC50) was 44.2 µM (active).

`Cn1c(=O)c2[nH]cnc2n(C)c1=O`: the result was inactive.

For `CC(C)c1nnc2ccc(-c3ocnc3-c3cc(F)ccc3F)cn12`, the compound was classed as inactive.

Take `O=C(O)c1cccc(C[C@@H]2COc3ccc(OCc4nc5cc(F)ccc5s4)cc3[C@@H]2O)c1`: the AC50 was 3.99 µM (active).

With `CCCCCCCC/C=C\CCCCCCCC(=O)OC[C@@H](O)[C@H]1OC[C@H](O)[C@H]1O`, the compound was classed as inactive.

Regarding `O=S1(=O)CCCO1`, the call was inactive.

Consider `C[C@]12C=CC(=O)C=C1CC[C@H]1[C@@H]3C[C@@H](O)[C@](O)(C(=O)CO)[C@@]3(C)C[C@H](O)[C@@]12F`, for which the compound was classed as inactive.

On to `CCCCC(CC)C(=O)OCCOCCOCCOC(=O)C(CC)CCCC` (stereo not drawn), for which the compound was classed as inactive.

Consider `C=CN1CCCC1=O`, for which the compound was called inactive.

For the compound `CC(=O)c1ccccc1`, the outcome was inactive.

In the case of `OC(Cn1cncn1)(Cn1cncn1)c1ccc(F)cc1F`, the compound was called inactive.

For the compound `CCCCOC(=O)c1ccccc1`, the compound was classed as inactive.

Regarding `c1ccc2cc3ccccc3cc2c1`, the call was inactive.

`CCCCCCCCN(C)C`: the compound was called inactive.

Take `CCn1nc(C)c2c1C(=O)NCC(c1ccc(O)cc1)=N2`: the call was inactive.

As to `CCN(CC)C(=S)SSC(=S)N(CC)CC`, the half-maximal activity concentration (AC50) was 1.4 µM (active).

Turning to `CCCCCCCCCCCCCCO`, the result was inactive.

For the compound `CCCc1ccccc1`, the result was inactive.

`CCc1ccc(O)c(C(C)(C)C)c1`: the call was inactive.

On to `O=C(O)c1ccc2c(c1)nc(C(=O)NC1CCN(C3CC3)CC1)n2Cc1cc(-c2ccc(Cl)s2)on1`, for which the compound was called inactive.

Take `NNC(=O)c1ccncc1`: the compound was called inactive.

Turning to `C=CCc1cc(S(=O)(=O)c2ccc(O)c(CC=C)c2)ccc1O`, the result was inactive.

On to `CCCCCCCCCC`, for which the result was inactive.

Regarding `NC(=O)NN=Cc1ccc([N+](=O)[O-])o1`, the compound was called inactive.

`CC1(C)C(=O)N(Cl)C(=O)N1Cl`: the compound was called inactive.

Take `CCCCCCCC1CCC(=O)O1` (stereo not drawn): the half-maximal activity concentration (AC50) is 31.9 µM (active).

With `c1ccc2ncccc2c1`, the outcome was inactive.

Take `CCOC(N)=O`: the call was inactive.

As to `Cn1cc[nH]c1=S`, the result was inactive.

As to `CCCCCCCCCCCCCCCCOS(=O)(=O)O`, the compound was called inactive.

`OC(CCl)CCl`: the call was inactive.

As to `O=C1CN(N=Cc2ccc([N+](=O)[O-])o2)C(=O)N1`, the result was inactive.
